These results are taken from PubChem BioAssay (NCATS).

The structures appear in SMILES notation. Unmarked numbers belong to inactive results. Inconclusive results are not listed. Active and inactive are the calls of the source. Unless noted, calls come from the whole dose curve; as a rule, active = well fitted curve in either direction with a large enough effect (not every such curve was filed as active); inconclusive = small, poorly fitted or top-dose-only effect, or another doubt; inactive = flat fitted curve, though single readings scatter.

Assay [1] deals with Lysosomal acid glucosylceramidase (Homo sapiens) (UniProt P04062). Put plainly: Glucocerebrosidase-p2 (AID 348; in the data active = potency below about 10 µM; note: potency is the fitted concentration of half-maximal effect). The note with it: purified GBA, blue fluorogenic substrate, 40 min. Summed up:
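Compounds titrated from 0.6 nM upwards against 0.2 nM enzyme in pH 5.9 citric acid/KH2PO4, taurocholate, tween-20; blue fluorogenic substrate 80 uM, 40 min room temperature, stopped and read Ex 365/Em 440 for AC50.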

The target of assay [2] is Cytochrome P450 1A2 (Homo sapiens) (UniProt P05177). Put plainly: p450-cyp1a2 (AID 410; calls by dose curve; note: potency is the fitted concentration of half-maximal effect;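 for activity change, negative = inhibition: -100% = full effect of reference inhibitor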). Summed up: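 Luminescent readout of luciferin formed from Luciferin-ME by human CYP1A2; data normalized against complete inhibition by 57 uM furafylline. Enzyme 20nM, substrate 100uM at Km, 100mM KPO4 buffer, 60 min reaction at room temperature.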
Sequence of Cytochrome P450 1A2 (Homo sapiens) (P05177 whole entry, looked up): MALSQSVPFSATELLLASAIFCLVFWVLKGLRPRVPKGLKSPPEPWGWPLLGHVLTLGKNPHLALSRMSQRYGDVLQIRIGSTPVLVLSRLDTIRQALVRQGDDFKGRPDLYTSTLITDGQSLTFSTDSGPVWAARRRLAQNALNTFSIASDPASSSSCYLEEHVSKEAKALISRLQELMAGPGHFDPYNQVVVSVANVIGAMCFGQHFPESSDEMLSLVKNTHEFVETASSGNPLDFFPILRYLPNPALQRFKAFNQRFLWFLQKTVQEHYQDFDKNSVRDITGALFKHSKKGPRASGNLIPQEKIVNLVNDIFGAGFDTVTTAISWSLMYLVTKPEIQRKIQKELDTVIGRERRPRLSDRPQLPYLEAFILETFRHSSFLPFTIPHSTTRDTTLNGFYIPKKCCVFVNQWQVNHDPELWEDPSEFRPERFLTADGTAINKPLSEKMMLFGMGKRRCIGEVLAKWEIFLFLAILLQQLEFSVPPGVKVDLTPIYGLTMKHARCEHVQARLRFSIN
A short description of assay [3]: NFAT Signaling Pathway (AID 444).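 Note: carbachol stimulus at about its EC50 of 1 µM final; % is set by controls: 0 for no effect and ±100 for the full control effect.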 Particulars: Jurkat NFAT-bla M1, carbachol, beta-lactamase ratio, 5 h; at 7.69 µM (top of the series) unless noted. Summed up:
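Jurkat cells carrying an NFAT-driven β-lactamase reporter and co-transfected muscarinic M1 receptor were treated with compound plus carbachol (1 uM final, an EC50 level) for 5 h at 37 °C. CCF4 loading followed for 1 h at RT; 460/530 nm ratio gave %activity.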

Assay [4] in a line: Stat Signaling Pathway (AID 446).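 Note: ME-180 cervical cancer cells given 40 pM IL-6 alongside compound; SIE-controlled beta-lactamase reporter measured as 460/530 nm FRET emission ratio; % is set by controls: 0 for no effect and ±100 for the full control effect.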 Particulars: ME-180 SIE beta-lactamase reporter, IL-6 stimulated, 5 h; at 7.69 µM (top of the series) unless noted. Summed up: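 Screening format detects activators and inhibitors alike: ME-180 SIE-bla cells stimulated at 40 pM IL-6 for 5 hrs with compound, then dual-emission beta-lactamase read at 405 nm excitation.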
In assay [5] the target is Glucocorticoid receptor (Homo sapiens) (UniProt P04150). Put plainly: GR-GFP Redistribution (AID 450;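 active = compounds whose dose series gives a full or clear partial fitted curve of increased nuclear translocation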; note: potency is the fitted concentration of half-maximal effect). The note with it: U2OS GR-GFP nuclear translocation, laser cytometry, 2 h.
Sequence of Glucocorticoid receptor (Homo sapiens) (P04150 whole entry, looked up, the tested form may be a part): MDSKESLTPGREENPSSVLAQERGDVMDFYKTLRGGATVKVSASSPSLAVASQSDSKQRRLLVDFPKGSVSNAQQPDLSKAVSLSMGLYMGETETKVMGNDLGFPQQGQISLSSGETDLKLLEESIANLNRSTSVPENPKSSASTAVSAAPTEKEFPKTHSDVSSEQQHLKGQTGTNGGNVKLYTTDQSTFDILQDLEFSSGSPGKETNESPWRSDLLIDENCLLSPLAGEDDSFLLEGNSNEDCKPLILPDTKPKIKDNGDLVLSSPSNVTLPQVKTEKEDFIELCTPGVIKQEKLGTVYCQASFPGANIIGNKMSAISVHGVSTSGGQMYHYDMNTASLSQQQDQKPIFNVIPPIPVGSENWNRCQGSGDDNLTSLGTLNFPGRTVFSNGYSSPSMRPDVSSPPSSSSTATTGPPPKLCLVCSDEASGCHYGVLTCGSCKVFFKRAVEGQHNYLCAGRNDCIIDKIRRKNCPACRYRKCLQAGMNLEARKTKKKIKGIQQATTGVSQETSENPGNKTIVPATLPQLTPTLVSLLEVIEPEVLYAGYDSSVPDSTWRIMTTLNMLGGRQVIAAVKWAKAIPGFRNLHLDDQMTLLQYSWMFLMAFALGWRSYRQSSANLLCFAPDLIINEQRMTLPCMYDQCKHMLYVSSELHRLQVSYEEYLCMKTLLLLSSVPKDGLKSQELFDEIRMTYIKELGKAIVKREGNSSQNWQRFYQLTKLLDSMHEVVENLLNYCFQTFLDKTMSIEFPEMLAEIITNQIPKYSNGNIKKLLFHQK
Assay [6] has the same target. Put plainly: GR-EFC Redistribution (AID 451; calls by dose curve; note: potency is the fitted concentration of half-maximal effect). Particulars: CHO-K1 GR-EFC translocation, beta-gal luminescence, 2 h. In outline: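 CHO-K1 cells stably expressing nuclear-localized β-gal enzyme acceptor and GR fused C-terminally to the enzyme donor fragment; ligand-driven nuclear translocation restores β-gal by complementation. Compounds titrated up to 46 uM final, 2 h at 37 °C; luminescence read.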

For assay [7], the target named is Mitogen-activated protein kinase 10 (Mus musculus) (UniProt Q61831). Put plainly: JNK3 AlphaScreen Assay (AID 530).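 Note: kinase came from lysate of stimulated human HepG2 cells; signal reports phosphorylation of biotinylated GST-cJun 1-79 at Ser73 with 10 µM ATP; % is set by controls: 0 for no effect and ±100 for the full control effect.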 Summed up: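 Inhibitors reduce antibody binding to phosphorylated biotin-cJun, lowering AlphaScreen luminescence. Lysates from HepG2 cells pre-activated by IL-1beta plus TNF-alpha supplied JNK3; compounds were titrated.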
Assay [8] addresses 3',5'-cyclic-AMP phosphodiesterase 4B (Homo sapiens) (UniProt Q07343). Description: qHTS Assay for Inhibitors of PDE-IV (AID 607; active = well fitted activation curve with a large enough effect in the main read-out, with a control signal flat, not every such curve was filed as active; note: % of control where 0% means no effect). In outline:
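The readout is membrane depolarisation from a cAMP-sensing CNG channel, detected with a potential dye at ex 535/em 590. Cells were HEK293-derived (endogenous PDE-IV) at 1000 cells/well, titrated up to 22.9 uM final.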

Assay [9] concerns the target Cytochrome P450 2C9 (Homo sapiens) (UniProt P11712). Put plainly: qHTS Assay for Inhibitors and Substrates of Cytochrome P450 2C9 (AID 883; active = well fitted curve in the direction sought with a large enough effect; an effect the other way counts as inactive or inconclusive; note: potency is the fitted concentration of half-maximal effect; nearly all actives have a fitted effect of over 60% in size). In outline:
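CYP2C9 deoxyluciferin hydroxylation, 37C, 60 min with NADPH regeneration; 10nM enzyme, 100uM Luciferin-H (KM). Glo detection reagent stopped reaction; luminescence normalized to sulphaphenazole (57uM) full inhibition.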

The target of assay [10] is Cytochrome P450 2C19 (Homo sapiens) (UniProt P33261). Description: qHTS Assay for Inhibitors and Substrates of Cytochrome P450 2C19 (AID 899; active = well fitted curve in the direction sought with a large enough effect; an effect the other way counts as inactive or inconclusive; note: potency is the fitted concentration of half-maximal effect; nearly all actives have a fitted effect of over 60% in size). Summed up:
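In 50mM KPO4, the reaction held 5nM enzyme and KM-level (10uM) Luciferin-H EGE; it ran 60 min at 37C after NADPH regeneration and a 10 min compound preincubation. Luminescence values were scaled to 57uM ketoconazole as complete inhibition.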

Assay [11] can be described thus: AP1 Signaling Pathway (AID 357). Note: % is set by controls: 0 for no effect and ±100 for the full control effect. Particulars: ME-180 AP-1-bla reporter, EGF-induced, beta-lactamase ratio, 5 h; at 7.69 µM (top of the series) unless noted. Summed up:
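In this screen, ME-180 cells in Opti-MEM with 0.5% dialyzed FBS received EC50 EGF and compound titrations for 5 h. AP-1 reporter beta-lactamase was detected via CCF4 ratio, giving AC50 for positive and negative modulators.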

In assay [12] the target is Cytochrome P450 2D6 (Homo sapiens) (UniProt P10635). Description: qHTS Assay for Inhibitors and Substrates of Cytochrome P450 2D6 (AID 891; active = well fitted curve in the direction sought with a large enough effect; an effect the other way counts as inactive or inconclusive; note: potency is the fitted concentration of half-maximal effect; nearly all actives have a fitted effect of over 60% in size). In outline:
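Human CYP2D6 (5 nM) with 30 uM Luciferin-ME EGE (at Km) in 100 mM KPO4, compound preincubated 10 min, then NADPH regeneration system for 60 min at room temperature. Luciferin read by luminescence; normalized to 1.43 uM quinidine.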

A short description of assay [13]: qHTS Assay for Identification of Small Molecule Agonists for Hypoxia Response Element Signaling Pathway (AID 914; active = well fitted activation curve with a large enough effect in the signal ratio, with a control signal flat, not every such curve was filed as active; the % refers to the signal ratio; note: % of control where 0% means no effect). The note with it: ME-180 (cervical carcinoma) HRE-bla reporter, beta-lactamase ratio, CoCl2, 17 h; activation: active compounds read high. In outline: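 AC50 values come from titration-series %Activity, taken as the 460/530nm ratio of CCF4 fluorescence (excitation 405nm). CellSensor HRE-bla ME-180 cells were treated 17 hours at 37 C with compound plus an EC50 level of CoCl2.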

In assay [14] the target is Cytochrome P450 3A4 (Homo sapiens) (UniProt P08684). Put plainly: qHTS Assay for Activators of Cytochrome P450 3A4 (AID 885; active = well fitted curve in the direction sought with a large enough effect; an effect the other way counts as inactive or inconclusive; note: nearly all actives have a fitted effect of over 65% in size). In outline: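 Steps: enzyme/substrate mix dispensed; compound added, 10 min RT; NADPH regeneration solution added, 60 min RT; luciferin detection buffer stops reaction; 20 min later luminescence measured.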
Sequence of Cytochrome P450 3A4 (Homo sapiens) (P08684 whole entry, looked up): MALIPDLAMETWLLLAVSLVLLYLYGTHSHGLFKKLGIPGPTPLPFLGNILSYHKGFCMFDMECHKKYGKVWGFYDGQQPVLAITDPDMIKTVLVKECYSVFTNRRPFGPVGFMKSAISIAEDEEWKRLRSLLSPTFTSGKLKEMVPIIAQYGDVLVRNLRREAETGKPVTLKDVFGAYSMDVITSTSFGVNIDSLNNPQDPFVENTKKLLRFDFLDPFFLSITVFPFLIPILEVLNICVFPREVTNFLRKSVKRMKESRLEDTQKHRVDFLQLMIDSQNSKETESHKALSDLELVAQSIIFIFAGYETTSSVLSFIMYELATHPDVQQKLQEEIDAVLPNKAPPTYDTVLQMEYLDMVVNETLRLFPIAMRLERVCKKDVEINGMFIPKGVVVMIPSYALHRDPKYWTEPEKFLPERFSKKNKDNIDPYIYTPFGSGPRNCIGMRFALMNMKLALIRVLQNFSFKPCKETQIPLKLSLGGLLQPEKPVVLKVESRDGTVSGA

Sequence of 3',5'-cyclic-AMP phosphodiesterase 4B (Homo sapiens) (Q07343 whole entry, looked up): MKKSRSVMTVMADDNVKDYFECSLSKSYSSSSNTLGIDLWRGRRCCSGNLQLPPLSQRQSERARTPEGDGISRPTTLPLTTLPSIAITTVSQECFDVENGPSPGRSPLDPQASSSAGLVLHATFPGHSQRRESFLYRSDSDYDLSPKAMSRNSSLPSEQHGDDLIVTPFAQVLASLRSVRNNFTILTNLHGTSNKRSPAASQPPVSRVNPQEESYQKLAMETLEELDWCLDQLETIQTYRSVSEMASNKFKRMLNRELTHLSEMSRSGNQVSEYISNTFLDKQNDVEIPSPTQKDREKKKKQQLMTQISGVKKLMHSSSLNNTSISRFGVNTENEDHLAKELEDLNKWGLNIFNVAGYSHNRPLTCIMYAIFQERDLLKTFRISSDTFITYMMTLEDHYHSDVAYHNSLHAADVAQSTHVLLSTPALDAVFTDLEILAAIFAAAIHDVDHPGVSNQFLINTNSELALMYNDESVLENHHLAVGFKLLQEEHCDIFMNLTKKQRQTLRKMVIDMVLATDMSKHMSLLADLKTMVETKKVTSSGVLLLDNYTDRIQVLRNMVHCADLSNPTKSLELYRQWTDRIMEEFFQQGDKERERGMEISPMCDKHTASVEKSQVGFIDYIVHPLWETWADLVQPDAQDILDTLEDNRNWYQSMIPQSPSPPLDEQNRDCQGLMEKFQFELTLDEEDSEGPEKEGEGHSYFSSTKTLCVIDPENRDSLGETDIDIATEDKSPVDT
Sequence of Lysosomal acid glucosylceramidase (Homo sapiens) (P04062 whole entry, looked up): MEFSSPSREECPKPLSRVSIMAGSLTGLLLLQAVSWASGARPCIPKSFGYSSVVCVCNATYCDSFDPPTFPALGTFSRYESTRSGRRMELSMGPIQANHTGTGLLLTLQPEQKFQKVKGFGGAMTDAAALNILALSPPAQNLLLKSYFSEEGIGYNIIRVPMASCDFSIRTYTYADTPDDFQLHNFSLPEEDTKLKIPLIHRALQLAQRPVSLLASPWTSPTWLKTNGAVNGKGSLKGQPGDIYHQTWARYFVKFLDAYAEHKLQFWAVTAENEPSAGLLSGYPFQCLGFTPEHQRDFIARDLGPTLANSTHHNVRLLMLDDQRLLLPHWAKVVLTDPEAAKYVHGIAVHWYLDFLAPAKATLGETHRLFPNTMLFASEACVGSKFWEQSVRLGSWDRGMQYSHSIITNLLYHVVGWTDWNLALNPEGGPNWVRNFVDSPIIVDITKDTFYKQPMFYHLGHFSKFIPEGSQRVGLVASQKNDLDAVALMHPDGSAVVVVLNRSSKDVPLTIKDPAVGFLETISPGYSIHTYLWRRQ
Sequence of Cytochrome P450 2D6 (Homo sapiens) (P10635 whole entry, looked up): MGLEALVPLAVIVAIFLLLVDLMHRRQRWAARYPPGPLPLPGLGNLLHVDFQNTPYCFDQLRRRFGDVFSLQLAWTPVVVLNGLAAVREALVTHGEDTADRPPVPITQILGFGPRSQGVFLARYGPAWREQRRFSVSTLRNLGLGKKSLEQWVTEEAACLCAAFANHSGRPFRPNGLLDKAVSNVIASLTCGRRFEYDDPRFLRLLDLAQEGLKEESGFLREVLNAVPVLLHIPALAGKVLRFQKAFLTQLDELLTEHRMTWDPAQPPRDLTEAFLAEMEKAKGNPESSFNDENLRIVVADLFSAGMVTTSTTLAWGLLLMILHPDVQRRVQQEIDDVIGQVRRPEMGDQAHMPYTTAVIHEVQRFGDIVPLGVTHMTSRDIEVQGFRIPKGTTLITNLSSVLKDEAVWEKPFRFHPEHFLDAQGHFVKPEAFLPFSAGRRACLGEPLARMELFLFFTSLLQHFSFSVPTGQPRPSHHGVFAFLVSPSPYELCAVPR
Sequence of Cytochrome P450 2C9 (Homo sapiens) (P11712 whole entry, looked up): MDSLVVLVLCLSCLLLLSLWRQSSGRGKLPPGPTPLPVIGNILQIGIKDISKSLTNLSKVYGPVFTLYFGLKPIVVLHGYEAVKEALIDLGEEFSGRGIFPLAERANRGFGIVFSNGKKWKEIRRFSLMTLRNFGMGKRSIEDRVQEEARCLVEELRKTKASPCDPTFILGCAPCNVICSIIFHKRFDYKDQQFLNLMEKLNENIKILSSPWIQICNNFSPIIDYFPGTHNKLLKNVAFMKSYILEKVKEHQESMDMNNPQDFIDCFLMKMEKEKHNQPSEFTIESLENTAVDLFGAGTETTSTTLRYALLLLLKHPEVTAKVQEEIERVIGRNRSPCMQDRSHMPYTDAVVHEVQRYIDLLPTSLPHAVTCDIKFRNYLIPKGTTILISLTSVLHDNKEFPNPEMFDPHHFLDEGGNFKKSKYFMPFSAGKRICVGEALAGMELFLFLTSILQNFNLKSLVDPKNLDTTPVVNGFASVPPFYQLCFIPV
Sequence of Cytochrome P450 2C19 (Homo sapiens) (P33261 whole entry, looked up): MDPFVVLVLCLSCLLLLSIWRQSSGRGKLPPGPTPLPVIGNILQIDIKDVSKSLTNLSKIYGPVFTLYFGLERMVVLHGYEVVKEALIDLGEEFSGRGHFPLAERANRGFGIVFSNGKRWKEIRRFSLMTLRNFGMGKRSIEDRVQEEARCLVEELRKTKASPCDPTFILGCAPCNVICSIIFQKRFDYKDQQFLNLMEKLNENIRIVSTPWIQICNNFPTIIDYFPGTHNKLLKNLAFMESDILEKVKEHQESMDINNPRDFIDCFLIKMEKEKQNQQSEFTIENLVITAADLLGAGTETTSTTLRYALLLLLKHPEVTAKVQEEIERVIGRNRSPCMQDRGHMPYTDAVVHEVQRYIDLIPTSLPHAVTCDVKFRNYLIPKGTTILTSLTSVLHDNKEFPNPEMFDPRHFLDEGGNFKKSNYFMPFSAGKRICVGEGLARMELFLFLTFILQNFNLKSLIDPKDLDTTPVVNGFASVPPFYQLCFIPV

Consider `O=S(=O)(O)c1cc(O)c2c(N=Cc3ccccc3O)cc(S(=O)(=O)O)cc2c1`, for which the Potency in assay [1] was > 11.4 µM; in assay [5], > 46 µM; in assay [6], > 9.22 µM; in [9] it was 3.16 µM (active); in assay [10] it was 1.58 µM (active). The figures for the activity change, negative = inhibition in assay [2] and in assay [3] were -23.7% [at 2.29 µM] and 8.24%, respectively. Besides, in assay [4], the activity, negative = inhibition was -1.77%. The Potency entry in assay [7] and in [8] was “inactive” each time.
With `COc1cccc2c1C(=N)c1c(O)c3c(c(O)c1C2=O)C[C@](O)(C(C)=O)C[C@@H]3O[C@H]1C[C@H](N)[C@@H](O)[C@H](C)O1`, the values for the Potency in assay [1], in [5] and in [6] were > 11.4 µM, > 46 µM and > 9.22 µM, respectively. Moreover, the activity change, negative = inhibition in [11] is -2.66%. The Potency entry in [8] was “inactive”.
Consider `O=C(O)c1[nH]c2c([N+](=O)[O-])cc([N+](=O)[O-])cc2c1C(=O)O`, for which the Potency in [1] is > 11.4 µM; in assay [2], 126 nM (active); in assay [5], > 46 µM; in [6], > 9.22 µM; in [9], 3.16 µM (active). Also, the activity change, negative = inhibition in [3] is 2.5%. Besides, in assay [4], the activity, negative = inhibition was -6.73%. Also, the Potency result in [7] and in assay [8] was “inactive” in each case.
Regarding `CC(C)(C)c1ccc(O)c(CN(Cc2c(O)ccc3ccccc23)C2CCCCC2)c1`, the Potency in [1] is > 11.4 µM; in [2], 3980 nM (active); in assay [5], > 46 µM; in assay [6], > 9.22 µM; in assay [12] it was 794 nM (active); in [10] it was 2 µM (active). The activity change, negative = inhibition in assay [3] was -10.8%. The activity, negative = inhibition in [4] is -13.7%. Moreover, the Potency entry in [7] and in [8] was “inactive” throughout. Further, in assay [13], the activation is 2.73%.
Turning to `CN(C)Cc1cc(O)c(O)c(CN(C)C)c1`, the Potency in [1] was > 11.4 µM; in assay [5] it was > 46 µM; in assay [6] it was > 9.22 µM. For the same molecule, the Potency entry in assay [2], in assay [7] and in assay [8] was “inactive” throughout. Further, the activity change, negative = inhibition in [3] is 3.49%. The activity, negative = inhibition in assay [4] is 2.92%.
`C[C@@H]1CCCN(C[C@@H](O)CN2CCCc3ccccc32)C1`: the Potency in assay [1] is > 11.4 µM; in [5], > 46 µM; in assay [6] it was > 9.22 µM; in [12], 1580 nM (active). The Potency result in assay [2], in assay [7] and in assay [8] was “inactive” throughout. In addition, the activity change, negative = inhibition in assay [3] is -7.43%. Besides, in [4], the activity, negative = inhibition was 11.4%.
For `Nc1ncnc2c1ncn2C[C@@H](O)C(=O)O`, the Potency in assay [1] was > 11.4 µM; in [5], > 46 µM; in [6], > 9.22 µM. The Potency result in assay [2], in assay [7] and in assay [8] was “inactive” throughout. In addition, in [3], the activity change, negative = inhibition was 2.36%. Moreover, the activity, negative = inhibition in assay [4] was -0.0646%.
As for `O=C1Oc2ccccc2C(=O)/C1=C\N1C(=O)N/C(=C\c2ccccc2O)C1=O`, the Potency in [1] was > 11.4 µM; in [2], 316 nM (active); in [5], > 46 µM; in [6] it was > 9.22 µM. In [3], the activity change, negative = inhibition was -7.15%. The activity, negative = inhibition in assay [4] was -25.4%. Moreover, the Potency result in [7], in [8] and in [14] was “inactive” in each case.
